The results in this text go back to PubChem BioAssay.

What is called inhibition is the change of the read-out against control, counted positive when it falls.

For test [1], the target named is NAD(+) hydrolase SARM1 (Homo sapiens) (UniProt Q6SZW1). Put plainly: blocking NAD cleavage by SARM1 SAM-TIR – cell lysate, NAD-Glo luminescence (AID 1508614;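 active = compound whose remaining NAD level is above about 45 nM, limit read from the data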;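 note: higher remaining NAD means stronger inhibition of SARM1 NADase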). Particulars: SAM-TIR HEK293T lysate NADase, at 1 µM, stronger effect = higher value.
Chain of NAD(+) hydrolase SARM1 (Homo sapiens) (Q6SZW1 whole entry, looked up, the tested form may be a part): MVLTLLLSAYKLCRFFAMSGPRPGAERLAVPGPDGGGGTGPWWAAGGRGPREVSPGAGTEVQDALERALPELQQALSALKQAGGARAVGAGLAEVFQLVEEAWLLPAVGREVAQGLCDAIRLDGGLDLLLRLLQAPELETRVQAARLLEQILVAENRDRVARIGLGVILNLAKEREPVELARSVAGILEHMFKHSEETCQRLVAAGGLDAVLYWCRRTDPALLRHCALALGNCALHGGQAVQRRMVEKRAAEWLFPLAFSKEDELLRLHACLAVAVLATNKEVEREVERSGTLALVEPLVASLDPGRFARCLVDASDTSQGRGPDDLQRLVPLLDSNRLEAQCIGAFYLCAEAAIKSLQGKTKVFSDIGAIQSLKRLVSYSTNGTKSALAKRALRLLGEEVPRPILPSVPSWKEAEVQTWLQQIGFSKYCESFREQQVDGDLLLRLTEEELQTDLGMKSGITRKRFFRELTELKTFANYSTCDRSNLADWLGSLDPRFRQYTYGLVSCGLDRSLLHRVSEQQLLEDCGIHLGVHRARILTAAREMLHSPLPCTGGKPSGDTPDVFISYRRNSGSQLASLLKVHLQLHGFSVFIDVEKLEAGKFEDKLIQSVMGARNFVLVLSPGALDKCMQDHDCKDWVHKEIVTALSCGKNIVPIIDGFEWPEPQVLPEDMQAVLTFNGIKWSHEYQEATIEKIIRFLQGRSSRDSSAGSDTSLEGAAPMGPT
In test [2] the target is Mitogen-activated protein kinase 7 (Homo sapiens) (UniProt Q13164). Put plainly: Gal4-ERK5 driven luciferase induction – cell-based, HTS, primary screen (AID 1508626;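 active = luciferase signal above three times the same-plate solvent-only control wells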;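 note: luciferase driven by Gal4-ERK5 fusion binding five Gal4 sites before minimal TATA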). Particulars: HeLa Gal4-ERK5 transactivation, 18 h, at 5 µM, stronger effect = higher value.
Chain of Mitogen-activated protein kinase 7 (Homo sapiens) (Q13164 whole entry, looked up, the tested form may be a part): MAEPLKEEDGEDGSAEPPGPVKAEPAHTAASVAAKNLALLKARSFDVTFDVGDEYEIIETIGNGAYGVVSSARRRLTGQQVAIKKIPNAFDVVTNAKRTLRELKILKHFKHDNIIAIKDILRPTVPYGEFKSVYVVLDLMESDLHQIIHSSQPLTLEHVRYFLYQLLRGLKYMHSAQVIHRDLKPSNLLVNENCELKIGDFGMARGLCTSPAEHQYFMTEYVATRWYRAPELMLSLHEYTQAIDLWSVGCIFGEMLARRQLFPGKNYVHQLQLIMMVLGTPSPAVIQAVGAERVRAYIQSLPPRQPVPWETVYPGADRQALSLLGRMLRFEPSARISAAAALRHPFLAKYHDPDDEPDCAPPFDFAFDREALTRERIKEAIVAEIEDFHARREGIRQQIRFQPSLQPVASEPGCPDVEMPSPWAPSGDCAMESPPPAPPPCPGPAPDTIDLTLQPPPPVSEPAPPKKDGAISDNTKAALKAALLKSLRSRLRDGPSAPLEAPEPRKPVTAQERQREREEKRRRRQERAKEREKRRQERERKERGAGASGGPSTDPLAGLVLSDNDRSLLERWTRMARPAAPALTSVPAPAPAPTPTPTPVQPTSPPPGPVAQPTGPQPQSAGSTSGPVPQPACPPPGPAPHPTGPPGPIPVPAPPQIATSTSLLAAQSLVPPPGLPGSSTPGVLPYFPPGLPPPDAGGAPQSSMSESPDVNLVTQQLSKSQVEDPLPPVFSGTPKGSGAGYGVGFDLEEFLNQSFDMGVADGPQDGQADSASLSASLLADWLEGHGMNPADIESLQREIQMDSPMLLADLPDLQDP
Test [3] in a line: growth inhibition, single agent or in combination, cell-based, chromothripsis tumors, cisplatin or BGB combos (AID 1671449).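 Note: cells exposed for 96 hours; 0% = vehicle DMSO and 100% = killing by high DMSO.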 Particulars: LFS_MB_P medulloblastoma cells.
The nature of test [4]: growth inhibition, single agent and combos, cell-based, chromothripsis tumors, cisplatin or BGB combos (AID 1671450).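 Note: cells exposed to compound for four days; 0% = vehicle DMSO and 100% = cell killing by high DMSO.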 Particulars: HDN33 neuroblastoma cells, stronger effect = higher value.
A short description of test [5]: growth inhibition, single agents and combos, ICB984, cell-based, cisplatin or BGB combos, synergistic combos for chromothripsis tumors (AID 1671451; call rule not given here;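 note: cells exposed for 96 hours before readout; 0% = vehicle DMSO and 100% = killing by high DMSO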). The following applies: ICB984 medulloblastoma cells, drug combinations, stronger effect = higher value.
Test [6] in a line: growth inhibition, single agents and combos, LFS_MB_1R, cell-based, cisplatin or BGB combos, synergistic combos for chromothripsis tumors (AID 1671452).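 Note: cells exposed for 96 hours before readout.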 Particulars: LFS_MB_1R medulloblastoma cells, stronger effect = higher value.
Test [7] can be described thus: growth inhibition, single agents and combos, HTB85, cell-based, BGB or cisplatin IC20 combos, synergistic combos for chromothripsis tumors (AID 1671453).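 Note: cells exposed for 96 hours before readout; 0% = vehicle DMSO and 100% = high DMSO killing control.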 Particulars: HTB85 osteosarcoma cells, drug combinations, stronger effect = higher value.
The nature of test [8]: growth inhibition, single agents and combos, CRL2098, cell-based, BGB or cisplatin IC20 combos, synergistic combos for chromothripsis tumors (AID 1671454).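 Note: cells exposed for 96 h before readout; 0% = vehicle DMSO and 100% = killing by high DMSO.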 Particulars: CRL2098 osteosarcoma cells, drug combinations, stronger effect = higher value.
Test [9] is described as follows: growth inhibition, single agents and combos, HD-MB03, cell-based, BGB or cisplatin IC20 combos, synergistic combos for chromothripsis tumors (AID 1671455; in the data active = inhibition above about 83%;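 note: 0% = vehicle DMSO and 100% = high DMSO as cytotoxic control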). The following applies: HD-MB03 medulloblastoma cells, stronger effect = higher value.
Test [10] can be described thus: growth inhibition, single agents and combos, UWB1.289, cell-based, BGB or cisplatin combos, synergistic combos for chromothripsis tumors (AID 1671456).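 Note: cells exposed to compound for four days; 0% = vehicle DMSO and 100% = killing by high DMSO.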 Particulars: UWB1.289 ovarian carcinoma cells, stronger effect = higher value.
Test [11] in a line: growth inhibition, single agents and combos, LFS_MB_2R, cell-based, cisplatin combos, synergistic combos for chromothripsis tumors (AID 1671457).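 Note: cells exposed to compound for four days before readout.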 Particulars: LFS_MB_2R medulloblastoma cells, stronger effect = higher value.
Test [12] can be described thus: growth inhibition, MDA-MB-436, cell-based, BGB or cisplatin combos, synergistic combos for chromothripsis tumors (AID 1671458; call rule not given here;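 note: cells exposed for 96 hours; 0% = vehicle DMSO and 100% = killing by high DMSO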). Particulars: MDA-MB-436 breast carcinoma growth inhibition, drug combinations, stronger effect = higher value.
Test [13] can be described thus: UWB1.289_BRCA1 ovarian cancer growth, cell-based, BGB or cisplatin combinations (AID 1671459). Particulars: UWB1.289 BRCA1 ovarian carcinoma, drug combinations, stronger effect = higher value.
The nature of test [14]: drug combination toxicity in non-malignant astrocytes – cell-based, BGB or cisplatin IC20 combos, cytotoxicity control for chromothriptic childhood tumor combination screen (AID 1671460).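 Note: cells exposed to compounds for 96 hours before viability readout; 0% = vehicle and 100% = killing control.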 The following applies: Human astrocytes, viability inhibition, drug combinations, at 0.5 µM, stronger effect = higher value.
A short description of test [15]: BT084 cell growth, single and combined drugs, ICGC_MB145, cisplatin and BGB IC40 combos (AID 1671461).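 Note: cells exposed to drugs for 96 hours; 0% = vehicle DMSO and 100% = high DMSO full killing control.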 Particulars: BT084 medulloblastoma cells, drug combinations, stronger effect = higher value.
Test [16] is described as follows: RCMB18 cell growth, single agent and combined, cisplatin and BGB IC40 combos (AID 1671462).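 Note: cells exposed to compound for four days.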 Particulars: RCMB18 medulloblastoma cells, stronger effect = higher value.
A short description of test [17]: CRL1545 cell growth, single agent and combined, cisplatin and BGB IC20 combos (AID 1671464).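 Note: cells exposed to compound for 96 hours before readout; 0% = vehicle DMSO and 100% = high DMSO killing control.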 The following applies: CRL1545 osteosarcoma cells, stronger effect = higher value.
A short description of test [18]: galactose survival enhancers in mitochondrial complex I cybrids – cell-based, galactose medium, ATP luminescence, primary screen (AID 1645843;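 active = z-score of at least 1.8 in each of two replicates, scored against plate mean and spread of sample wells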;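 note: positive z means more ATP and so rescue of galactose-driven cybrid death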). The following applies: complex I mutant cybrid cells, 72 h, stronger effect = higher value.
The mark [19] stands for this setting: measured here: combination with BGB IC40, at 0.05 µM.
Setting [20] is: measured here: with BGB IC20 combination, at 0.5 µM.
[21] abbreviates: measured here: with cisplatin IC20 combination, at 0.5 µM.
The mark [22] stands for this setting: measured here: combination with cisplatin, at 0.5 µM.
Setting [23] is: measured here: combination with cisplatin, at 5 µM.

Several values for one entry are separate records, joined by “and”; a condition that tells them apart may be missing. Equal entries are not always repeated. Some structures have more than one record in an assay (separate samples or runs), and their calls can disagree. Activity calls are given as the source filed them. Cut-off read from the data, not from the text of the source, unless noted: active = inhibition above about 80%; inactive = the rest.

On to `O=C(O)P(=O)(O)O`, for which the remaining NAD in test [1] was 10 nM (inactive). Also, the luciferase signal in [2] is 16 AU (inactive). Moreover, the inhibition in test [3] (at 0.5 µM, stronger effect = higher value) was -17.5% (inactive); in [3] (measured here: combination with BGB IC20, at 0.005 µM), -17.5%; in [3] (measured here: combination with BGB IC40, at 0.005 µM), -19.7%; in [3] (setting [19]), -16.3%; in test [3] (measured here: combination with cisplatin, at 0.5 µM, stronger effect = higher value), -28.3%; in test [3] (measured here: combination with cisplatin, at 5 µM, stronger effect = higher value), -12.6%. Also, the inhibition was -58% in [4] (BGB combo, at 5 µM); -36.9% (inactive) in test [4] (at 0.5 µM); -60.9% in test [4] (cisplatin combo, at 5 µM); -38.1% in test [4] (setting [20]); -23.4% in [4] (setting [21]); -52.1% in [4] (single agent, at 5 µM). Also, the inhibition in [5] (BGB IC20 combo, at 0.005 µM) is -19.7%; in test [5] (BGB IC40 combo, at 0.005 µM), -25.3%; in test [5] (BGB IC40 combo, at 0.05 µM) it was -29.6%; in test [5] (at 0.5 µM), -22.4% (inactive); in test [5] (cisplatin combo, at 0.05 µM), -29.6%; in test [5] (cisplatin combo, at 0.5 µM), -36.7%. Besides, the inhibition is -14% in test [5] (cisplatin combo, at 5 µM); -14.5% in test [5] (measured here: 5 uM single agent, at 5 µM); -51.1% (inactive) in test [6] (at 0.5 µM); -50.8% in test [6] (setting [19]); -81.2% in test [6] (setting [22]); -40.9% in test [6] (setting [23]). In addition, the inhibition in [7] (at 0.5 µM) is -23.4% (inactive); in test [7] (measured here: with BGB IC20, at 0.5 µM), -66.1%; in [7] (measured here: with BGB IC20, at 5 µM), -35%; in test [7] (measured here: with cisplatin IC20, at 0.5 µM), 20.5%; in [7] (measured here: with cisplatin IC20, at 5 µM), -22.8%; in test [7] (single agent, at 5 µM), -25.8%. Moreover, the inhibition in test [8] (at 0.5 µM) was -107% (inactive); in [8] (measured here: combination with BGB at IC20, at 0.5 µM), -77.3%; in test [8] (measured here: combination with cisplatin at IC20, at 0.5 µM), -148%; in test [9] (at 0.5 µM), -14.1% (inactive); in test [9] (measured here: combo with BGB at IC20, at 0.5 µM), -16%; in test [9] (measured here: combo with cisplatin at IC20, at 0.5 µM), -17.1%. For the same compound, the inhibition in [10] (at 0.5 µM) was -11.3% (inactive); in test [10] (measured here: inhibition with BGB combination, at 0.05 µM) it was -27.2%; in test [10] (measured here: inhibition with cisplatin combination, at 0.05 µM), -24%; in test [11] (at 0.5 µM) it was -19.3% (inactive); in test [11] (setting [22]) it was -14.2%; in test [11] (setting [23]), -18.5%. Moreover, the inhibition is -30.5% (inactive) in [12] (at 0.5 µM); -34.2% in [12] (measured here: BGB combination, at 0.5 µM); -30.6% in test [12] (measured here: BGB combination, at 5 µM); -45.7% in test [12] (measured here: cisplatin combination, at 0.5 µM); -24.2% in test [12] (measured here: cisplatin combination, at 5 µM); -19.2% in [13] (BGB combination, concentration series, at 5 µM). The inhibition is -15.7% (inactive) in test [13] (at 0.5 µM); -10.9% in test [13] (cisplatin combination, concentration series, at 5 µM); 0.14% (inactive) in test [14]; 1.18% in test [14] (measured here: combo with BGB IC20); -8.98% in test [14] (measured here: combo with cisplatin IC20); -21.4% (inactive) in [15] (at 0.5 µM). In addition, the inhibition in test [15] (cisplatin combination, at 0.5 µM) is -13.9%; in [15] (cisplatin combination, at 5 µM), -72.5%; in test [15] (measured here: BGB IC40 combination 0.05 uM, at 0.05 µM) it was 11.4%; in test [15] (single agent, at 5 µM) it was -13.1%; in [16] (at 0.5 µM), -28.6% (inactive); in [16] (cisplatin combo, at 5 µM), -9.59%. In addition, the inhibition is -13.4% in test [16] (measured here: BGB IC40 combination, at 0.05 µM); -44.4% in test [16] (setting [22]); -27.5% in test [16] (single agent, at 5 µM); -83.7% (inactive) in test [17] (at 0.5 µM); -15.5% in test [17] (setting [20]); -118% in [17] (setting [21]). Moreover, the inhibition in [17] (single agent, at 0.05 µM) is -51.7%; in [17] (single agent, at 5 µM), -82.1%.

On to `COc1cc(C(=O)OCCCN2CCCN(CCCOC(=O)c3cc(OC)c(OC)c(OC)c3)CC2)cc(OC)c1OC`, for which the remaining NAD in [1] was 10 nM (inactive). For the same compound, the z-score in test [18] was -0.89 (inactive) and 0.995 (inactive) and -0.26 (inactive).

As to `CSc1ccc2c(c1)C(N1CCN(C)CC1)Cc1ccccc1S2` (configuration not stated), the remaining NAD in test [1] was 10 nM (inactive). The z-score in [18] is -1.29 (inactive) and -1.22 (inactive) and -2.1 (inactive).

On to `CCC1=C(C)CN(C(=O)NCCc2ccc(S(=O)(=O)NC(=O)NC3CCC(C)CC3)cc2)C1=O` (configuration not stated), for which the remaining NAD in test [1] is 10 nM (inactive). Moreover, the z-score in [18] is 2.29 (active) and 6.57 (active) and 1.99 (inactive).

`Cn1c(=O)c2c(ncn2CCO)n(C)c1=O`: the luciferase signal in test [2] was 196 AU (active).
